# Results as given in ChEMBL document CHEMBL3988442, “University of Dundee, Small-Polar-MMV Screening Library” (2021).
# The campaign covered roughly 48,000 compounds. About 13,000 (27%) showed an effect of 50% or more. The list shows a part of the results.
# Tested on: Wolbachia pipientis
# Assay: Anti-Wolbachia Cell-Based Screen
# Type: functional
# Design: scale not given: in the data most compounds retested in dose-response had high values
# Conditions: 5 µM
row,Structure (SMILES),Percent Effect
1,O=C1[C@@H]2CCN(CC3CC3)C[C@@H]2OCCN1c1ccsc1,-4.722%
2,COCc1noc(CN2CCC3(CC2)[C@H](O)C[C@@H]3OC)n1,101.4%
3,NC(=O)c1ccc(N2CCCCC2)c(NC(=O)c2ccc(F)cc2F)c1,-3.643%
4,CC(C)n1ccnc1CN1CCCN(C(=O)c2cc(Cl)c[nH]2)CC1,1.928%
5,CC1(C)OCC(CNC(=O)c2cnn(-c3cccc(Cl)c3Cl)c2N)O1 (stereo not given),190.2%
6,Cc1cccc(COC[C@@H]2CC[C@H]3[C@H](CCN3C(=O)CC3CC3)O2)n1.O=C(O)C(F)(F)F,-1.291%
7,Cc1cc(C)cc(OCCC(=O)N2CCCC(n3cncn3)C2)c1 (stereo not given),-4.983%
8,COCc1ccc(C(=O)N2CC[C@H](O)[C@@H](n3ccnc3)CC2)cc1,113.2%
9,CC(C)NC(=O)[C@@H]1C[C@@H](N)CN1C(=O)CCSCc1ccccc1,-10.01%
10,COc1cc(Br)c(CNC2CCCNC2=O)cc1OC.Cl (stereo not given),-7.392%
11,CCn1cc(-c2cncn2CCc2ccc3c(c2)OCCO3)cn1.Cl,128.2%
12,CN(C)C1(CNC(=O)C/C=C/c2ccc(F)cc2)CCOCC1,1.504%
13,Cn1cc(C(=O)CC2CCCN2C(=O)c2cncc3ccccc23)cn1 (stereo not given),0.2394%
14,CCOCCN1Cc2cnn(C)c2C(COCC)C1.O=C(O)C(F)(F)F.O=C(O)C(F)(F)F (stereo not given),-55.01%
15,FC(F)(F)c1cc(C2CCCN(Cc3ccncc3)C2)n[nH]1 (stereo not given),-5.824%
16,O=C(Cc1c[nH]c(=O)[nH]c1=O)N1CCCCC1CCc1cccc(O)c1 (stereo not given),2.49%
17,CCc1c(C)nn(CCNC(=O)Cc2csc(C)n2)c1C,-26.69%
18,COc1ccc(C2=CCN(C(=O)CN(C)CC(N)=O)CC2)cc1,-8.253%
19,Cc1nc(-c2c(C)noc2C)cc(C2CCN(CC(=O)N(C)C)CC2)n1,77.89%
20,CCn1cc(CN(C)S(=O)(=O)c2cc(Cl)ccc2Cl)cn1,2.949%
21,CCOCc1nn(CC2CC2)c2c1CN(C(=O)c1ccno1)CC2,13.02%
22,CNC(=O)[C@H]1C[C@@H]2CN(C(=O)c3ccoc3)C[C@@H]2N1S(C)(=O)=O,83.29%
23,c1ccc(OCCN2CCCC(c3noc(C4CC4)n3)C2)cc1 (stereo not given),-2.8%
24,COCC1CN(Cc2ccoc2)Cc2cn(C)nc21 (stereo not given),2.216%
25,Cc1csc(C2CCCCN2C(=O)CCCn2cncn2)n1 (stereo not given),-9.865%
26,COCCC(=O)N1CCCC(c2nc(O)cc(-c3ccncc3)n2)C1 (stereo not given),119.6%
27,Cc1cccc(CN2CCN(C(=O)c3cccnc3O)CC2)c1,-8.356%

row,Structure (SMILES),Percent Effect
1,O=C(NC[C@H]1CCCC[C@H]1O)c1cccc2[nH]c(-c3ccco3)nc12,127.5%
2,O=C(c1cc2c(s1)CCC2)N1CCN(c2cnccn2)CC1,87.73%
3,Cc1cnn(C2CN(CC(=O)NCCc3ccccc3)C2)c1,-5.59%
4,Cc1nc(CNC(=O)NCCC2=CCCC2)oc1C,-10.48%
5,COc1ccc(Br)cc1Cn1nc(C(N)=O)ccc1=O,5.156%
6,O=C(CC1CC1)N1CC[C@@H]2[C@H](CC1)N(Cc1cccnc1)CCS2(=O)=O.O=C(O)C(F)(F)F.O=C(O)C(F)(F)F,93.65%
7,Cc1cnn(CC2CCCN2C(=O)c2ccc3[nH]nnc3c2)c1 (stereo not given),0.8571%
8,Cc1ccc(C(C)NC(=O)Cc2c(C)nc3c(c2C)c(=O)[nH]n3C)o1 (stereo not given),-8.138%
9,CC(C)(O)CCc1cccc(C(=O)N[C@@H](CO)C(N)=O)c1,1.69%
10,Cn1c(=O)n(C)c2nc(Cl)c(CC(=O)c3ccc(F)cc3)n2c1=O,131.2%
11,CCC(Nc1nc(C(F)(F)F)nc2ccccc12)C(=O)O (stereo not given),14.92%
12,Cc1cc(C)cc(CN2C[C@@H]3OCCN(S(=O)(=O)N(C)C)[C@@H]3C2)c1,-1.729%
13,CCN(CC)c1ncnc2c(C)nn(CC)c12,92.35%
14,c1cc(CN2CCC(n3cc(CN4CCCC4)nn3)CC2)cs1,0.307%
15,O=C(C1CCCC1)N1CCC(Nc2ccncn2)CC1,23.24%
16,CC(C)NC(=O)[C@H]1C[C@@H]2[C@@H](C1)OCCN2Cc1cccs1.O=C(O)C(F)(F)F,-8.796%
17,CCn1ccnc1CN1CCN(c2ncnc3ccccc23)CC1,5.306%
18,Cc1nc(CCNC(=O)C2CC(=O)N(C(C)(C)C)C2)sc1Cl (stereo not given),-46.08%
19,c1cnc(NCc2noc3c2CN(C2CCOC2)CC3)nc1 (stereo not given),-0.4343%
20,CNC(=O)C1(CCCc2ccncc2)CCCN1 (stereo not given),-10.96%
21,CC1CN(C2CCN(Cc3nccn3CC(F)(F)F)CC2)CCO1 (stereo not given),-6.653%
22,CCc1nccn1-c1cccc(C2CCCN(C3CCCCC3)C2)n1 (stereo not given),96.78%
23,COc1c(C)cnc(CN2CCC(N(C)S(C)(=O)=O)CC2)c1C,116.9%
24,CC1CN(Cc2nccn2C)CCN1c1ccc2nncn2n1 (stereo not given),2.712%
25,Cc1cccc(CN2CCC(c3nccn3CC(N)=O)CC2)n1,-14.31%
26,Cc1ccc(C(=O)NS(C)(=O)=O)cc1-n1cccc1,119%
27,Cc1noc(C)c1CN1CCc2nn(C(C)C)c(=O)cc2C1,-7.391%

row,Structure (SMILES),Percent Effect
1,CN1CCOC(C(=O)Nc2nc(-c3ccc4c(c3)CCC4)n[nH]2)C1 (stereo not given),-12.56%
2,CCS(=O)(=O)N1CC[C@@H]2[C@H](CC1)N(Cc1cccc(C)n1)CCS2(=O)=O.O=C(O)C(F)(F)F,-2.049%
3,OCCC1CN(C2CCC2)CCN1C1CCCC1 (stereo not given),7.142%
4,Cc1nnsc1C(=O)N1CCC2(CC1)c1nc[nH]c1CCN2CC(C)C,-5.32%
5,CCc1n[nH]c(C2CN(Cc3csc(C4CCCC4)n3)CCO2)n1 (stereo not given),5.778%
6,COc1ccccc1OCCC(=O)NCc1ncc(C)c(OC)c1C,-4.89%
7,COc1ccc(-c2n[nH]c(C)c2CC(=O)NCCN2CCOCC2)cc1,95.82%
8,O=C(COCC1CC1)N1CCCC1c1nc(-c2ccccc2F)c[nH]1 (stereo not given),4.201%
9,Cc1ccc(-c2ccc(C(=O)NCCS(N)(=O)=O)c(F)c2)cc1,17.06%
10,O=C(Nc1cnccn1)[C@@H]1COC[C@H]2CN(c3ncc(F)cn3)C[C@H]21,-14.05%
11,CCCC1CN(CC(C)C)C(=O)c2cccnc2O1 (stereo not given),72.42%
12,CCCNC(=O)C(C)Nc1cccc(Oc2ccc(C#N)cn2)c1 (stereo not given),-3.4%
13,Cc1ccccc1C(=O)NC1CCN(c2cnn(C)c2)C1=O (stereo not given),-0.04337%
14,Cc1cc(C(C)(O)CNC(=O)C2(C)CCCC2)c(C)o1 (stereo not given),-0.4765%
15,CCC(CO)NC(=O)Nc1ccc(OCC(F)(F)F)c(C)c1 (stereo not given),-12.14%
16,CN(Cc1nccn1C)S(=O)(=O)c1cccc(C#N)c1,5.7%
17,COC(C)(C)c1noc(C2(C#N)CCCC2)n1,-17.37%
18,COc1ccc(F)cc1CN1CCCC(c2cc(C(N)=O)[nH]n2)C1 (stereo not given),-1.722%
19,CC(CCn1cccn1)Nc1ccc(-c2nccn2C)nn1 (stereo not given),-7.65%
20,CC(=O)N1CCN(c2ccnc(C)n2)CC(COc2ccccc2)C1 (stereo not given),112.4%
21,CC(NC(=O)NCC(C)(C)O)c1ccc(-c2cncnc2)cc1 (stereo not given),-6.963%
22,Cc1cnn(Cc2cc(F)ccc2F)c1NC(=O)C1COCCO1 (stereo not given),-3.747%
23,Cc1noc(C)c1CN(C)Cc1csc(-c2ccc(F)cc2)n1,17.5%
24,COCCC(=O)N1CCC(c2cc(O)n(C)n2)C1 (stereo not given),94.23%
25,CC(C)n1c(=O)c2ccccc2n(CCN2CCCCC2)c1=O,58.61%
26,CCCNC(=O)C1CCCN(c2ccc3nncn3n2)C1 (stereo not given),106.8%
27,Cc1[nH]ccc1C(=O)N1CCC(c2nnc(Cn3cccn3)n2C)CC1,-8.959%

row,Structure (SMILES),Percent Effect
1,Cn1cc(Br)cc(NC(=O)Cc2cccs2)c1=O,-8.828%
2,Cc1nc(COC(=O)c2cccc3c2OCCO3)cs1,117.7%
3,O=C(O)C(F)(F)F.O=C(c1cccnc1)N1CCc2ncnc(N3CCOCC3)c2CC1,3.769%
4,Cc1cnc(C)c(-c2cc(O)c3c(c2)CN(c2nccs2)CCO3)n1,-4.792%
5,CC(N)C(=O)N1CCC(Oc2cccc(C(F)(F)F)c2)CC1 (stereo not given),-15.39%
6,Cc1c(-c2cnn(C)c2)nc(N)c(C#N)c1-c1ccc(CO)o1,0.3251%
7,O=C(O)C(F)(F)F.O=C(c1c[nH]cn1)N1CCC(F)(F)C2(CCN(c3cccc(F)c3)C2)C1 (stereo not given),-14.3%
8,CN1C(=O)CO[C@H](c2ccc(NC(=O)Nc3ccccc3)cc2)[C@H]1CO,-13.1%
9,CC(C)C1SCC(=O)Nc2c1cnn2-c1ccc(Cl)cc1F (stereo not given),70.31%
10,CCCN(CC1CC1)C(=O)CN1CCCC1c1cnn(C)c1 (stereo not given),-10.58%
11,COc1ncc(-c2c(C#N)c(N)nc3c2CCc2[nH]ccc2-3)cn1,-13.65%
12,Cc1ccc(C(=O)NCCNC(=O)N(C)C(C)c2ccccn2)cc1 (stereo not given),-4.194%
13,COCCNC(=O)[C@H]1C[C@@](CC(C)C)(C(=O)O)N(C)[C@H]1c1cccnc1,-5.7%
14,CCN(CC)CCNC(=O)c1cnc(-c2ccccc2)nc1,14.16%
15,Cc1nn(C)c2nc(O)cc(C(F)(F)C(F)(F)F)c12,1.264%
16,CC(C)NC(=O)C1CN(C(=O)c2ccc(F)cc2)CC12CCOCC2 (stereo not given),19.27%
17,Cc1cc(C)cc(N(CCC#N)C(=O)CN2CCCC2c2cccs2)c1 (stereo not given),-27.93%
18,CC(C)OCc1cccc(NC(=O)N2CCCC(CCC(N)=O)C2)c1 (stereo not given),-9.131%
19,CC(NCc1cnc(C2CCC2)s1)c1cccc(-n2cccn2)c1 (stereo not given),-14.57%
20,COCc1nc(CNc2cccc(-c3csc(C)n3)c2)cs1,-8.53%
21,O=C(NCc1nn(-c2ccccc2)c2c1CCC2)N1CCSCC1,9.143%
22,Cc1noc(C)c1C(=O)N1C[C@@H]2CCCO[C@@H]2[C@H](N(C)C)C1,3.092%
23,CCC[C@@H]1CN(Cc2cc3c(cc2OC)OCO3)C[C@H]1C(=O)O,5.15%
24,COC(=O)c1ccc(NC2CCN(CC(F)(F)F)C2=O)cc1C (stereo not given),4.628%
